Here are results for 14 compounds from PubChem BioAssay.

Experiment [1] is described as follows: inhibitors of TNFa-induced NFkB p65 translocation, primary screen, imaging, HUVEC, MLSMR starter and 10KST1 sets (AID 438;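 active means inhibition above 20% together with a positive visual image hit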;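 further: compound added about 3h40 before a 20 min TNFalpha stimulation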;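 on inhibition: signal is the nuclear over cytoplasmic p65 intensity ratio per well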). The conditions noted are these: HUVEC TNFa-induced p65 nuclear translocation; cell count: measured here: nuclei count (cytotoxicity indicator), at 2.08 µM; inhibition: at 2 µM, stronger effect = higher value, 0% TNFa-plus-vehicle, 100% no-TNFa wells.

The nature of experiment [2]: inhibitors of mutant huntingtin aggregation, primary screen, imaging, exon1htt(103Q)mCFP cells, high-content imaging (AID 483;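 active means visual image review flags a hit and inhibition of aggregation exceeds 20%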;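 further: compound exposure lasted 3 days before fixation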;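 on nuclei count: percent of the per-plate median nuclei count of sample wells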). The conditions noted are these: exon1htt(103Q)mCFP cell line, aggregate imaging, at 2 µM; inhibition of aggregation: stronger effect = higher value; nuclei count: measured here: cell count, toxicity.
Experiment [3] in a line: inhibitors of E-selectin induction by TNFa, primary screen, imaging, HUVEC, immunofluorescence, MLSMR starter and 10KST1 sets (AID 487;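 active means visually confirmed hit in the image check and inhibition above 20%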;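 on inhibition: signal is fraction of cell area covered by stained E-selectin grains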;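 on nuclei count: 100% = median nuclei count of all wells on the same plate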). Conditions: HUVEC TNFalpha-induced E-selectin immunofluorescence imaging, at 2 µM; inhibition: stronger effect = higher value; nuclei count: measured here: cell number, toxicity.
Experiment [4] concerns the target Voltage-gated potassium channel subunit beta-2 (Rattus norvegicus) (UniProt P62483). As to the kind of experiment: KvBeta enzyme negative modulators, primary screen, biochemical, NADPH fluorescence (AID 622;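 active means fluorescence slope higher than the sample average by over 3 SD, cut at about -0.22 in these data, passing the limit was not always enough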;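 further: slope of raw intensity against log time taken from 70 to 1610 s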). Conditions: recombinant KvBeta, 4-cyanobenzaldehyde reduction, at 10 µM, stronger effect = higher value.
The target is the same in experiment [5]. As to the kind of experiment: KvBeta positive modulators, primary screen, biochemical, NADPH fluorescence (AID 623;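 active means NADPH fluorescence slope more negative than the mean of all samples by about 3 SD, 99.7% confidence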;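 further: fluorescence intensity change per second fitted from 20 to 320 s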). The conditions noted are these: Recombinant KvBeta, NADPH fluorescence decrease slope, 10 min; at 10 µM; stronger effect = lower value.
Experiment [6] deals with Alpha-2C adrenergic receptor (Homo sapiens) (UniProt P18825). As to the kind of experiment: modulators of alpha2C/GIRK thallium flux, primary screen, cell-based, HEK293 alpha2C/GIRK1/2 (AID 624;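 active means fluorescence slope after compound addition differing from the mean of all screened samples at 99.7% confidence, in either direction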;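 further: slope of fluorescence ratio to pre-addition baseline per second over 15 to 24 s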). The conditions noted are these: thallium flux BTC fluorescence, at 10 µM, actives lie on both sides.
Sequence of Alpha-2C adrenergic receptor (Homo sapiens) (P18825 whole entry, looked up): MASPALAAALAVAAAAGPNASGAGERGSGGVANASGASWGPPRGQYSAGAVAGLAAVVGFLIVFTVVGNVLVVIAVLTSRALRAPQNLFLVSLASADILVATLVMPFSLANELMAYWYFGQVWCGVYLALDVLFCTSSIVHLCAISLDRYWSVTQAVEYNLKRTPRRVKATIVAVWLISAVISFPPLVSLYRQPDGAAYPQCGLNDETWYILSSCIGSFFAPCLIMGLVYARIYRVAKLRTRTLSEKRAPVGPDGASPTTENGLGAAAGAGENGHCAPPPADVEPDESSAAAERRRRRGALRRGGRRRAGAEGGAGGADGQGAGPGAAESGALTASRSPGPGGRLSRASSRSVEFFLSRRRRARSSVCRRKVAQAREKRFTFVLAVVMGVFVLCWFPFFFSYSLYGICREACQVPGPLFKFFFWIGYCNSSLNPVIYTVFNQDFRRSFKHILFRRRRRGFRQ
Experiment [7] in a line: inhibitors of Sendai virus-induced IRF3 signaling, primary screen, TLR/RLR signaling modifier project, cell-based, Sendai virus stimulus, luciferase, 10K MLSCN set (AID 602276).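 Further: firefly luciferase from ISG56 promoter only with Renilla not read in this screen; 0% = Sendai virus plus DMSO and 100% = medium plus DMSO without virus.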 Conditions: HEK293 RL24 IRF3 luciferase reporter, at 10 µM, stronger effect = higher value. Background: A reporter such as luciferase makes a cellular process visible.
Experiment [8] in a line: inhibitors of poly I:C-induced TLR3 signaling, primary screen, cell-based, poly I:C stimulus, luciferase, 10K MLSCN set (AID 602277;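 active means inhibition of the reporter signal at or above 50%; inactive means inhibition below 50%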). The conditions noted are these: HEK293-TLR3 RL24 IRF3 luciferase reporter, at 10 µM, stronger effect = higher value.

Activity calls are given as the source filed them.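 How the source made its calls, unless noted: active means inhibition at or above 50% at 10 µM; inactive means inhibition below 50%.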

Sequence of Voltage-gated potassium channel subunit beta-2 (Rattus norvegicus) (P62483 whole entry, looked up): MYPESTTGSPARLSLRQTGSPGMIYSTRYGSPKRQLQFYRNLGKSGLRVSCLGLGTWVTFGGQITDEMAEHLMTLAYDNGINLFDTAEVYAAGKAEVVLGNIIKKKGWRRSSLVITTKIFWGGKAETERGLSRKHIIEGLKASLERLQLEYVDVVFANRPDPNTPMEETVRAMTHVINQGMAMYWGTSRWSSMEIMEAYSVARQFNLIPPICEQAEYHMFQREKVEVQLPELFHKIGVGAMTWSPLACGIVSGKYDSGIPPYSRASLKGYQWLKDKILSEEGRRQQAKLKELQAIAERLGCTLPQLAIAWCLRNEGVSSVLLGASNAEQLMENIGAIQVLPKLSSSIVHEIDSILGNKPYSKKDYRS

For the compound `CCCC(C)c1nnc(NC(=O)C2CCCO2)s1` (centres undefined), in experiment [1], the cell count came to 575. In addition, the inhibition in experiment [1] was 0% (inactive); in experiment [3], 9.1% (inactive); in experiment [7], -3.58% (inactive); in experiment [8], -11.9% (inactive). Also, the inhibition of aggregation in experiment [2] was -11.3% (inactive). For the same compound, the nuclei count stood at 97.6% in experiment [2] and 103% in experiment [3]. The fluorescence slope in experiment [4] was -0.524 (inactive). The NADPH fluorescence slope in experiment [5] is -4e-05 (inactive). Besides, in experiment [6], the slope is 0.00609 (inactive).

With `COc1ccc(C(C(=O)NC2CCCCC2)N2CCC3(CC2)OCCO3)cc1` (centres undefined), the cell count in experiment [1] is 953. Further, the inhibition in experiment [1] was 1.8% (inactive); in experiment [3], -18.3% (inactive); in experiment [7], 31.2% (inactive); in experiment [8], 89.5% (active). The inhibition of aggregation in experiment [2] was -42.7% (inactive). The results for the nuclei count in experiment [2] and in experiment [3] were 132% and 135%, respectively. In addition, the fluorescence slope in experiment [4] was -0.525 (inactive). Besides, in experiment [5], the NADPH fluorescence slope is -6.1e-05 (inactive). Moreover, the slope in experiment [6] is 0.00579 (inactive).

Take `COc1ccc(C2C(C(=O)N3CCC(C)CC3)c3ccccc3C(=O)N2C)cc1` (centres undefined): the cell count in experiment [1] was 475. The inhibition was -3.8% (inactive) in experiment [1], -17.4% (inactive) in experiment [3], -9.25% (inactive) in experiment [7] and 12.2% (inactive) in experiment [8]. Besides, in experiment [2], the inhibition of aggregation was 12.4% (inactive). The nuclei count in experiment [2] was 91.5%; in experiment [3], 101%. The fluorescence slope in experiment [4] is -0.54 (inactive). Also, the NADPH fluorescence slope in experiment [5] is -1.3e-05 (inactive). Also, the slope in experiment [6] was 0.00505 (inactive).

As to `CCc1ccccc1NC(=O)c1cnc2n(c1=O)CCS2`, the cell count in experiment [1] came out at 582. The inhibition was -3.9% (inactive) in experiment [1], -4.7% (inactive) in experiment [3], 12.7% (inactive) in experiment [7] and -13.2% (inactive) in experiment [8]. The inhibition of aggregation in experiment [2] was -4.9% (inactive). The nuclei count in experiment [2] turned out to be 94.6%; in experiment [3], 117%. The fluorescence slope in experiment [4] is -0.494 (inactive). Moreover, the NADPH fluorescence slope in experiment [5] was -1.7e-05 (inactive). Also, in experiment [6], the slope is 0.00691 (inactive).

As for `COC(=O)CN1C(=O)CC(C)(C)S(=O)c2ccccc21` (centres undefined), in experiment [1], the cell count amounted to 769. The inhibition in experiment [1] is -9.2% (inactive); in experiment [3], -44% (inactive); in experiment [7] it was 4.76% (inactive); in experiment [8] it was 22.2% (inactive). Besides, in experiment [2], the inhibition of aggregation is 13.9% (inactive). For the same compound, the nuclei count in experiment [2] worked out at 82.6%; in experiment [3], 98.5%. The fluorescence slope in experiment [4] is -0.574 (inactive). The NADPH fluorescence slope in experiment [5] was -5.2e-05 (inactive). Besides, in experiment [6], the slope is 0.00765 (inactive).

As for `O=C(NCc1cccs1)C1CC(=O)N(c2ccccc2)C1` (centres undefined), in experiment [1], the cell count was found to be 345. Moreover, the inhibition in experiment [1] is -0.5% (inactive); in experiment [3], -28.7% (inactive); in experiment [7], 2.75% (inactive); in experiment [8], 4.93% (inactive). Moreover, in experiment [2], the inhibition of aggregation is 11.8% (inactive). The results for the nuclei count in experiment [2] and in experiment [3] were 98.2% and 84%, respectively. The fluorescence slope in experiment [4] is -0.625 (inactive). Also, the NADPH fluorescence slope in experiment [5] is 3.2e-06 (inactive). The slope in experiment [6] is 0.00459 (inactive).

On to `CN(Cc1ccccc1)C(=O)c1ccccc1NC(=O)c1ccco1`, for which the cell count in experiment [1] was 349. The inhibition in experiment [1] was -9.3% (inactive); in experiment [3], -102% (inactive); in experiment [7] it was -13.9% (inactive); in experiment [8] it was 98.1% (active). The inhibition of aggregation in experiment [2] is -4.5% (inactive). Moreover, the nuclei count in experiment [2] came to 86%; in experiment [3], 130%. In experiment [4], the fluorescence slope was -0.333 (inactive). For the same compound, in experiment [5], the NADPH fluorescence slope is -6e-05 (inactive). In experiment [6], the slope was 0.00495 (inactive).

Consider `CCOc1ccc2ccccc2c1C(=O)N1CCN(c2ccccc2)CC1`, for which the cell count in experiment [1] turned out to be 287. The inhibition in experiment [1] was -3% (inactive); in experiment [3], 44.7% (inactive); in experiment [7], 46.4% (inactive); in experiment [8], 56.3% (active). In experiment [2], the inhibition of aggregation was 41.9% (inactive). Also, the nuclei count in experiment [2] was determined as 15.6%; in experiment [3], 64.1%. In addition, the fluorescence slope in experiment [4] was -0.423 (inactive). Moreover, the NADPH fluorescence slope in experiment [5] was -1.3e-05 (inactive). The slope in experiment [6] was 0.0036 (inactive).

Regarding `COc1ccccc1NC(=O)c1oc2ccccc2c1NC(=O)c1cc(OC)c(OC)c(OC)c1`, the cell count in experiment [1] was found to be 582. Besides, the inhibition in experiment [1] was -7.6% (inactive); in experiment [3], 25.8% (inactive); in experiment [7], 36% (inactive); in experiment [8], 65.9% (active). For the same compound, the inhibition of aggregation in experiment [2] is -17.1% (inactive). The figures for the nuclei count in experiment [2] and in experiment [3] were 85.7% and 60.4%, respectively. Also, in experiment [4], the fluorescence slope was -0.36 (inactive). The NADPH fluorescence slope in experiment [5] was -9.5e-06 (inactive). For the same compound, in experiment [6], the slope was 0.00886 (inactive).

With `Cc1cc(C(F)(F)F)nc(SCC(=O)NC2=NC(=O)C(C)S2)n1` (centres undefined), in experiment [1], the cell count was 370. Also, the inhibition in experiment [1] was 6.1% (inactive); in experiment [3] it was 19.6% (inactive); in experiment [7], -20.9% (inactive); in experiment [8], -16.9% (inactive). Besides, the inhibition of aggregation in experiment [2] is 4.5% (inactive). Moreover, the nuclei count is 109% in experiment [2] and 99% in experiment [3]. Further, in experiment [4], the fluorescence slope is -0.457 (inactive). Besides, in experiment [5], the NADPH fluorescence slope was -1.9e-05 (inactive). For the same compound, the slope in experiment [6] was 0.00515 (inactive).

As for `Cc1cc(NC(=O)c2cc3ccccc3o2)cc(C)c1OCC(=O)N1CCOCC1`, the cell count in experiment [1] was found to be 388. The inhibition is 7.3% (inactive) in experiment [1], -11.8% (inactive) in experiment [3], -1.27% (inactive) in experiment [7] and -52% (inactive) in experiment [8]. Besides, the inhibition of aggregation in experiment [2] is -7% (inactive). In addition, the nuclei count came to 121% in experiment [2] and 115% in experiment [3]. Further, in experiment [4], the fluorescence slope was -0.526 (inactive). The NADPH fluorescence slope in experiment [5] is -4.4e-05 (inactive). Also, the slope in experiment [6] was 0.00621 (inactive).

As for `O=C(C1CCCN(S(=O)(=O)c2cccnc2)C1)N1CCn2c1nc1ccccc12` (centres undefined), in experiment [1], the cell count was 639. Also, the inhibition was -11.6% (inactive) in experiment [1], -57.5% (inactive) in experiment [3], -7.64% (inactive) in experiment [7] and -1.49% (inactive) in experiment [8]. The inhibition of aggregation in experiment [2] is -20.6% (inactive). Besides, the nuclei count amounted to 112% in experiment [2] and 107% in experiment [3]. Besides, the fluorescence slope in experiment [4] is -0.595 (inactive). Further, the NADPH fluorescence slope in experiment [5] was -2.6e-05 (inactive). Moreover, the slope in experiment [6] was 0.00573 (inactive).

For `Oc1ccccc1-c1nnc(COc2ccc(Cl)cc2Cl)o1`, the cell count in experiment [1] turned out to be 766. Besides, the inhibition was -8.5% (inactive) in experiment [1], -23.4% (inactive) in experiment [3], -0.185% (inactive) in experiment [7] and -1.08% (inactive) in experiment [8]. Also, the inhibition of aggregation in experiment [2] was -1.7% (inactive). In addition, the figures for the nuclei count in experiment [2] and in experiment [3] were 127% and 113%, respectively. In experiment [4], the fluorescence slope is -0.54 (inactive). Further, the NADPH fluorescence slope in experiment [5] is -2.9e-05 (inactive). Besides, the slope in experiment [6] is 0.00718 (inactive).

On to `CCCc1cc(C(=O)Nc2sc3c(c2C#N)CCC3)no1`, for which, in experiment [1], the cell count was determined as 633. Also, the inhibition in experiment [1] is -2.9% (inactive); in experiment [3], -34.8% (inactive); in experiment [7], 7.08% (inactive); in experiment [8] it was 10.9% (inactive). For the same compound, in experiment [2], the inhibition of aggregation was 11.9% (inactive). For the same compound, the nuclei count in experiment [2] was 95.8%; in experiment [3], 116%. In addition, in experiment [4], the fluorescence slope is -0.568 (inactive). Moreover, in experiment [5], the NADPH fluorescence slope is -2.8e-05 (inactive). The slope in experiment [6] is 0.00643 (inactive).

A word on the inhibition: it is the relative decrease from the control value, in per cent.
